# Test results as given in PubChem BioAssay (NCI).
# About 83,000 compounds went through this panel and 20% of them were active in at least one assay; those are over-represented in the sample as a whole.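 Compound tested at a single concentration for 48 hours in 96-well plates; a percent growth value below 10 was scored as active.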 Activity calls are given as the source filed them.
# Test system: MDA-MB-468 breast
# Assay: NCI-60 one-dose screen, 48 h (100 = growth as untreated, 0 = no growth, -100 = all killed)
# Settings: 10 µM unless noted
row,Compound,growth
1,CC1(C)CC[C@]23CC[C@]4(C)[C@H](CC[C@@H]5[C@@]6(C)CCNCC(C)(C)[C@@H]6CC[C@]54C)[C@H]2[C@H]1OC3,65.4% (inactive)
2,Nc1ccc(C2=CC(c3ccc(Cl)cc3)N3C=CSC3=N2)cc1 (centres undefined),-77.1% (active)
3,CC(Cc1cccc(C(F)(F)F)c1)NCCOC(=O)c1ccccc1 (centres undefined),107% (inactive)
4,Cc1c2cccnc2c(C)c2c1c1cc(CO)ccc1n2C,-48.7% (active)
5,CC(=O)Nc1ccc2c(c1)/C(=C\C=C/c1ccc([N+](C)(C)C)cc1)c1ccccc1-2,21.5% (inactive)
6,O=C(Nc1ccc(-n2ccc3c(NC(=O)c4ccccc4)ncnc32)cc1)Nc1cccc(Cl)c1Cl,-35.7% (active)
7,COC(=O)[C@H]1[C@H](OC)[C@@H](OC(=O)/C=C/c2ccncc2)CC2CN3CCc4c([nH]c5cc(OC)ccc45)[C@@H]3C[C@@H]21 (some centres undefined),53.6% (inactive)
8,O=c1cc(-c2ccccc2)nc2sc(-c3c[nH]c4ccc(F)cc34)nn12,67.4% (inactive)
9,Nc1nc(N)nc(N2CCCCC2)n1,124% (inactive)
10,CCCCOc1ccc(S(=O)(=O)N2CCN(c3nccc(N4CCOCC4)n3)CC2)cc1,6.94% (active)
11,O=C(Nc1ccccc1Cl)OCCN1CCOCC1,109% (inactive)
12,C=C1C(=O)O[C@H]2[C@H]1CC/C(CNS(=O)(=O)c1cccc3ccccc13)=C\CC[C@@]1(C)O[C@@H]21,1.44% (active)
13,O=C1CSC(c2ccccc2Cl)N1c1nnc(Cn2cnnc2)o1 (centres undefined),27.2% (inactive)
14,Nc1ncnc2c1N=C(c1ccc(F)cc1)CC(c1cccc(Nc3ccnc4cc(Cl)ccc34)c1)N2 (centres undefined),74.1% (inactive)
